This note sets out measurements from ChEMBL document CHEMBL1201862, “PubChem BioAssay data set” (2004).

Structures are written as SMILES. Hit rate of the full screen: of about 400,000 compounds, about 2,100 (0.53%) were called active. Not shown: some 14% with an inconclusive outcome. How the calls were made is not given here. The full list was thinned out, with actives kept by preference.

This assay deals with Ataxin-2 (Homo sapiens) (UniProt Q99700). Description: qHTS for Inhibitors of ATXN expression. In kind it is functional.
Chain of Ataxin-2 (Homo sapiens) (Q99700 whole entry): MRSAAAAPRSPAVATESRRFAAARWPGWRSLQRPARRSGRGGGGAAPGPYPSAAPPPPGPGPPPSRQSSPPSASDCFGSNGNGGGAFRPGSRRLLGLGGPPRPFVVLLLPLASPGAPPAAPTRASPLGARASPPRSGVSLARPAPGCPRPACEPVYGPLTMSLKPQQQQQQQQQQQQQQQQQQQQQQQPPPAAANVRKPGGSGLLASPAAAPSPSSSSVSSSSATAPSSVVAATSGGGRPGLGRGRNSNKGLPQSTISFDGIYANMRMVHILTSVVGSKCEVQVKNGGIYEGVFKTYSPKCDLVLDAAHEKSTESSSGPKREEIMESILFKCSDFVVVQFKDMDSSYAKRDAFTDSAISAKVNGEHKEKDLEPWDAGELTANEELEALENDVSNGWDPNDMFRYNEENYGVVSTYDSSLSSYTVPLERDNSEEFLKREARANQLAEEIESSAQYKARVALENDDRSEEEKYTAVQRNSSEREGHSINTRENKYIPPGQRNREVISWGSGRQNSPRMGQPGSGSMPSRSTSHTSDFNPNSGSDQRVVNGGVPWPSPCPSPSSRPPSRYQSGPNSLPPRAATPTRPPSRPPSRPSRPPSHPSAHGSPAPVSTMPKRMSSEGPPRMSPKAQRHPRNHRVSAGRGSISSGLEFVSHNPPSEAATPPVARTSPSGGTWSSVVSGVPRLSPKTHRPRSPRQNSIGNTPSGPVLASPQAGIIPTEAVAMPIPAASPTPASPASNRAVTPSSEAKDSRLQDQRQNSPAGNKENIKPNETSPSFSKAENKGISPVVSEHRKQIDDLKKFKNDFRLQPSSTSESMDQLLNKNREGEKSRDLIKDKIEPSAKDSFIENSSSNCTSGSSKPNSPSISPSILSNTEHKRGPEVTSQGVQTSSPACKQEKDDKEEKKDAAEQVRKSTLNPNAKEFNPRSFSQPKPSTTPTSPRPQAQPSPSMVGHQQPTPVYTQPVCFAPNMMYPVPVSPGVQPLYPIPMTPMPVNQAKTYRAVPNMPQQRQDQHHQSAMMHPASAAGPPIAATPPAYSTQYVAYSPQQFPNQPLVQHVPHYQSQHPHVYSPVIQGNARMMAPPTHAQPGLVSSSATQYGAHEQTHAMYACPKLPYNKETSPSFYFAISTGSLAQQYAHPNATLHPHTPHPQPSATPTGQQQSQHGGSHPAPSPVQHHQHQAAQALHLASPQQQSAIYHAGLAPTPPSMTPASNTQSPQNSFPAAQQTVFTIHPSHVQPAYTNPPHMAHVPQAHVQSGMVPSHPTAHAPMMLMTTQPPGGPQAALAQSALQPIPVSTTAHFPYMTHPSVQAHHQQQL
`Nc1c(C(=O)N/N=C/c2ccccc2Cl)oc2nc(-c3ccccc3)cc(-c3ccco3)c12`: the Potency entry was “inactive”.

`CN(Cc1cn(C)nc1-c1ccc(Oc2ccccc2)cc1)Cc1cnc2ccccn12`: the Potency was 35.5 µM (active).

For the compound `CCCc1ccc(C2C3=C(CC(C)(C)CC3=O)N=C3C2=C(O)c2ccccc23)cc1` (stereo unspecified), the Potency was 20 µM (active).

Turning to `N#Cc1c(C(F)(F)F)cc(O)n2c1nc1ccccc12`, the Potency entry was “inactive”.

In the case of `CCN1C(=O)CC(c2ccccc2)N(C2CCCC2)c2nc(Nc3ccc(C(=O)NC4CCN(C)CC4)cc3OC)ncc21` (stereo unspecified), the Potency was 25.1 µM (active).

Regarding `O=C(O)c1cccc(-n2cccc2/C=C2/NC(=O)N(c3ccc(Cl)cc3)C2=O)c1`, the Potency entry was “inactive”.

Turning to `CCc1cnc(Nc2nc(C(N)Cc3ccc(Cl)cc3)cs2)nc1` (stereo unspecified), the Potency was 35.5 µM (active).

Take `CCOC(=O)c1sc(NC(=O)c2nc3nc(C)cc(C(F)F)n3n2)c(C(=O)OC)c1C`: the Potency result is “inactive”.

On to `Cc1ccc(-n2c(=O)c(C#N)cc3c(=O)n4ccccc4nc32)cc1`, for which the Potency result is “inactive”.

Turning to `O=C1[C@H]2C(c3ccccc3)=NN(c3ccccc3)[C@H]2C(=O)N1c1ccccc1`, the Potency result is “inactive”.

As to `CC(C)NC(=O)COCc1cc(-c2ccc3c(c2)OCO3)on1`, the Potency result is “inactive”.

Turning to `COc1ccccc1C1CN(c2ccc(F)cc2F)N=C1c1cccs1` (stereo unspecified), the Potency entry is “inactive”.

Regarding `CN1CCc2c(sc3c2C(=O)NC(/C=C\c2ccccc2)N3)C1` (stereo unspecified), the Potency entry was “inactive”.

Regarding `Cc1c(CCOC(=O)C23CC4CC(CC(C4)C2)C3)sc[n+]1CC#N`, the Potency is 31.6 µM (active).

For `Oc1nc2cc3ccccc3cc2nc1C(F)(F)F`, the Potency result was “inactive”.

`O=C(NCc1ccccn1)C(=O)C1C(=O)Nc2ccccc21` (stereo unspecified): the Potency entry was “inactive”.

Regarding `CCN(CC)CCCNc1cc(C)c(C#N)c2nc3ccccc3n12`, the Potency result is “inactive”.

Turning to `CC[n+]1c(/C=C/C=C/N(C(C)=O)c2ccccc2)sc2ccccc21`, the Potency was 35.5 µM (active).

`N=c1c(C(=O)NC2CCCCC2)cc2c(=O)n3ccccc3nc2n1Cc1ccccc1`: the Potency result was “inactive”.

As to `CCCCCC(=O)N1C[C@H](n2cc(COC(=O)c3ccccc3)nn2)[C@@H](O)C[C@@H]1c1ccc(Cl)cc1`, the Potency was 39.8 µM (active).

With `COc1ccc(Nc2cnn(-c3nc4ccccc4s3)c(=O)c2Cl)cc1`, the Potency is 25.1 µM (active).

In the case of `CN(C)c1ccc(/C=C/c2ccc3c4ccccc4ccc3[n+]2-c2ccccc2)cc1`, the Potency was 11.9 µM (active).

Consider `N#Cc1c(N)n(CCc2ccc(F)cc2)c2nc3ccccc3nc12`, for which the Potency result was “inactive”.

Take `CC(=O)c1cccc(NC(=O)C(C)OC(=O)c2cccc(S(=O)(=O)N3CCN(C)CC3)c2)c1` (stereo unspecified): the Potency entry is “inactive”.

For the compound `CN(Cc1ccccc1F)Cc1cc(=O)oc2cc(O)c(Cl)cc12`, the Potency entry was “inactive”.

As to `CCCCCCCNC(=O)C1(CC2CC(c3cccc(Br)c3)=NO2)CCNCC1` (stereo unspecified), the Potency was 31.6 µM (active).

In the case of `COC(=O)C(N)Cc1ccc(OC)c([N+](=O)[O-])c1` (stereo unspecified), the Potency entry is “inactive”.

Consider `O=C(C=Cc1ccccn1)c1ccccc1O`, for which the Potency was 39.8 µM (active).

Take `Cn1cc(/C=C2\SC(=S)N(NC(=O)c3ccccc3)C2=O)c2ccccc21`: the Potency result is “inactive”.

In the case of `COc1ccc(Br)cc1C(C[N+](=O)[O-])c1c(N)n(C)c(=O)n(C)c1=O` (stereo unspecified), the Potency is 17.8 µM (active).

For the compound `Cc1ccc(S(=O)(=O)Nc2ccc3c(c2)CC(=O)N([C@H](C)CO)C[C@H](C)[C@H](CN(C)Cc2ccc4c(c2)OCO4)O3)cc1`, the Potency is 35.5 µM (active).

For `COc1ccc(N2C(=O)CC(Sc3nnc(-c4ccccc4F)n3C)C2=O)cc1` (stereo unspecified), the Potency is 39.8 µM (active).

Turning to `CCC1S/C(=N/N=C/c2ccco2)N(Cc2ccccc2)C1=O` (stereo unspecified), the Potency entry is “inactive”.

For `CCOC(=O)C(CC(=O)O)NCc1ccco1` (stereo unspecified), the Potency entry was “inactive”.

On to `N#Cc1cc2c(=O)n3ccccc3nc2n(CCCN2CCOCC2)c1=O`, for which the Potency entry is “inactive”.

`N=c1n(Cc2ccc(Cl)cc2)c2ccccc2n1CC(O)COc1ccccc1` (stereo unspecified): the Potency is 35.5 µM (active).

Take `CC(C)(C)C(=O)Oc1ccc2cc(-c3ccc4ccccc4n3)c(=O)oc2c1`: the Potency result was “inactive”.

With `N#Cc1c(-c2ccccc2Cl)c2c([nH]c1=O)-c1ccccc1OC2`, the Potency entry is “inactive”.

On to `Cc1cc(C)c(C(CC(=O)c2cccs2)C(C#N)C#N)c(C)c1` (stereo unspecified), for which the Potency is 31.6 µM (active).

Consider `CCCCNC(=O)c1ccc(Cn2c(=S)[nH]c3c([nH]c4ccc(OC)cc43)c2=O)cc1`, for which the Potency was 39.8 µM (active).

In the case of `c1ccc(Nc2scc(-c3ccccc3)[n+]2Cc2ccco2)cc1`, the Potency entry was “inactive”.

Consider `CCN(CCCNC(=O)c1cc(Nc2ccccc2OC)nc2ccccc12)c1cccc(C)c1`, for which the Potency entry is “inactive”.

With `O=C(Cc1cccs1)N1CCN=C1SCc1ccccc1Cl`, the Potency entry was “inactive”.

As for `O=C(OC1C2CCC1C1CN(CCc3ccccc3)CC12)c1ccccc1` (stereo unspecified), the Potency was 31.6 µM (active).

Regarding `Cc1ccc(C2(c3ccc(C)cc3)NC(=O)N(CC(=O)NCCCN3CCCC3=O)C2=O)cc1`, the Potency result is “inactive”.

As for `CC(C)c1ccc(CNc2nc(NCC3CC3)nc3ccsc23)cc1`, the Potency is 28.2 µM (active).

Consider `CCC(NC(=O)Nc1nnc(C(F)(F)F)s1)(C(F)(F)F)C(F)(F)F`, for which the Potency is 31.6 µM (active).

On to `COc1ccc(Cn2c(C(=O)O)c(CNCCc3cc(OC)ccc3OC)c3ccc(C)cc32)cc1`, for which the Potency was 22.4 µM (active).

As for `COC(=O)[C@]12CCCCC=C1N(CCC1=CCCCC1)C(=O)[C@H](CC(=O)N1CCN(C(=O)c3ccco3)CC1)C2`, the Potency is 22.4 µM (active).

Consider `Cc1ccc2oc(=O)c(S(=O)(=O)c3ccc(F)cc3)cc2c1`, for which the Potency result was “inactive”.

With `O=C(O)CCSc1nnc(CNc2ccc(Cl)cc2)n1Cc1ccccc1`, the Potency entry was “inactive”.

On to `CCC(C)NC(=O)c1oc2ccc(S(=O)(=O)N3CCC4(CC3)OCCO4)cc2c1C` (stereo unspecified), for which the Potency result was “inactive”.

Regarding `CC(=O)Nc1ccc(S(=O)(=O)N2CCN(C(=O)C3COc4ccccc4O3)CC2)cc1` (stereo unspecified), the Potency entry was “inactive”.

In the case of `CCCCCCn1c(SCCOC)nc2c1c(=O)[nH]c(=O)n2C`, the Potency entry was “inactive”.

Take `Cc1cccn2c(=O)c3cc(C(=O)NCc4cccnc4)c(=N)n(CCCO)c3nc12`: the Potency result was “inactive”.

Regarding `O=C(NCCCN1CCCCC1)c1[nH]c2ccccc2c1Sc1ccc(Cl)cc1`, the Potency is 39.8 µM (active).

On to `COCCNC(=O)Cc1c(C)c2c(cc(C)c3c(C)coc32)oc1=O`, for which the Potency result is “inactive”.

Regarding `O=C(NC1CCCCC1)c1cccc2c1C(=O)c1ccc(N3CCC(Cc4ccccc4)CC3)cc1S2(=O)=O`, the Potency result is “inactive”.

For the compound `COc1ccc([N+](=O)[O-])cc1C(=O)Nc1ccc(Cc2ccncc2)cc1`, the Potency entry is “inactive”.

Take `CCOC(=O)COc1cccc2c(=O)n(CC(=O)N3CCC(C)CC3)ccc12`: the Potency result was “inactive”.

For the compound `COc1ccc(CCC(C)NCCc2ccc(Cl)cc2Cl)cc1` (stereo unspecified), the Potency was 39.8 µM (active).

With `CCN(CC)C(=O)c1cccc(-c2csc(C(C)(O)c3ccc(OC)cc3)n2)c1` (stereo unspecified), the Potency was 15.8 µM (active).

On to `Cc1nc(N2CCCCCC2)c2ccccc2n1`, for which the Potency entry was “inactive”.

`CCOC(=O)c1c(CSc2ccc(CC)cc2)oc2ccc(O)c(CN(C)C)c12`: the Potency is 22.4 µM (active).

As to `COc1ccc(C(=O)c2oc3ccc(OC)cc3c2NC(C)=O)cc1`, the Potency result was “inactive”.

Consider `CCO/C=C1/C(=O)N(c2ccc(OC)cc2)C(=O)c2ccccc21`, for which the Potency entry is “inactive”.

`COc1cc(/C=C(\C#N)c2nc3cc(C)ccc3[nH]2)ccc1OC(C)C`: the Potency result was “inactive”.

For the compound `COC(=O)Cc1cc(=O)oc2cc(O)ccc12`, the Potency result was “inactive”.

In the case of `Cc1ccc(OCCn2cnc3ccccc3c2=O)c([N+](=O)[O-])c1`, the Potency entry is “inactive”.

For the compound `CCc1nc(Nc2cccc(OC)c2)c2oc3ccccc3c2n1`, the Potency result is “inactive”.

Turning to `COc1cc(Cl)cc(/C=N/NC(N)=O)c1O`, the Potency entry was “inactive”.

For `COc1ccc(C2=NN(c3ccc(C(=O)O)cc3)C(c3ccc(OC)c(OC)c3)C2)cc1` (stereo unspecified), the Potency entry is “inactive”.

`CCCCCC(=O)NNC1=NCC(Cc2ccccc2)S1` (stereo unspecified): the Potency result is “inactive”.

`COCOCCn1cc(CN2CCS(=O)(=O)N(Cc3ccc(-c4ccccc4)cc3)C(CC(C)C)C2=O)nn1` (stereo unspecified): the Potency was 39.8 µM (active).

In the case of `O=C(CCC(=O)c1cccs1)NC1CCCCCC1`, the Potency entry is “inactive”.

For `CCN(CC)c1nc(-c2ccccc2)ncc1S(=O)(=O)c1ccc(C)cc1`, the Potency entry is “inactive”.

For `O=[N+]([O-])c1ccc(C2=NN(c3ccccc3)C(c3ccco3)C2)cc1` (stereo unspecified), the Potency result is “inactive”.

Take `COc1ccc(NC(=O)c2cc3ccccc3cc2O)cc1`: the Potency result was “inactive”.

Regarding `O=C(O)c1ccccc1N(Cc1ccccc1)C(=O)COc1ccccc1`, the Potency entry is “inactive”.

Regarding `O=C(NCC(c1ccco1)N1CCCC1)c1cc(S(=O)(=O)N2CCOCC2)ccc1Cl` (stereo unspecified), the Potency result was “inactive”.

As to `Cc1ccc(-c2nc(NCc3ccco3)n(S(C)(=O)=O)n2)cc1`, the Potency entry was “inactive”.

For `COc1cc(C2CC(=O)N(Cc3ccc(F)cc3)c3ccccc3S2)cc(OC)c1OC` (stereo unspecified), the Potency was 28.2 µM (active).

For the compound `N#Cc1c(N)n(CCNC(=O)c2cccs2)c2nc3ccccc3nc12`, the Potency entry was “inactive”.

Turning to `Cc1ccccc1-c1ccc(/C=C2/SC(N3CCOCC3)=NC2=O)o1`, the Potency entry is “inactive”.

As for `COc1ccc(-c2cc(-c3cccs3)nc3sc(C#N)c(N)c23)cc1`, the Potency result is “inactive”.

Turning to `N#C/C(=N/Nc1ccc(OC(F)(F)F)cc1)C(N)=S`, the Potency was 10 µM (active).

In the case of `CC(=O)c1ccccc1NC(=O)c1cc(S(=O)(=O)N2CCOCC2)ccc1N1CCCC1`, the Potency result was “inactive”.

For `CCn1c2ccccc2c(=O)c2ccccc21`, the Potency result was “inactive”.

In the case of `O=C(Cc1cccs1)N1CCN(S(=O)(=O)c2ccc(Cl)c(C(F)(F)F)c2)CC1`, the Potency entry is “inactive”.

As to `CCOc1cc(/C=C(\C#N)c2nc(-c3cccs3)c(NC(C)=O)s2)ccc1O`, the Potency result was “inactive”.

Turning to `Oc1c(N=NC(S)=Nc2ccccc2F)c2ccccc2n1Cc1ccc(Cl)cc1`, the Potency result was “inactive”.

Take `COc1cc2c(cc1OC)CN(Cc1cc(=O)n3c(-c4ccccc4)csc3n1)CC2`: the Potency result is “inactive”.

Take `CCOC(=O)c1c(NC(=O)c2ccco2)n(C2CCCCC2)c2nc3ccccc3nc12`: the Potency result was “inactive”.

With `N=c1oc2c3c4c(cc2cc1C(=O)Nc1ccccc1)CCCN4CCC3`, the Potency entry is “inactive”.

For `CCC(C)N1CCC2(CC1)N=c1c3c(O)c4c(O)c(C)c5c(c4c1=N2)C(=O)[C@@](C)(OC=C[C@H](OC)[C@@H](C)[C@@H](OC(C)=O)[C@H](C)[C@H](O)[C@H](C)[C@@H](O)[C@@H](C)C=CC=C(C)C(=O)N3)O5` (stereo partly specified), the Potency was 22.4 µM (active).

`O=[N+]([O-])c1ccc(Cc2ccccn2)c([N+](=O)[O-])c1`: the Potency entry was “inactive”.
